Hit rate of the full screen: of about 420,000 compounds, about 75 (0.02%) were called active. The call rests on the fitted dose curve; in most records, active means well fitted activation curve with a large enough effect; inconclusive means small, poorly fitted or top-dose-only effect; inactive means no such curve, though single readings can be large or run the other way. The full list was thinned out, with actives kept by preference.
Experiment: qHTS for Inducers of the Endoplasmic Reticulum Stress Response (ERSR) in Human Glioma: qHTS; further: % of control where 0% means no effect; nearly all actives have a fitted effect of over 35% in size
Conditions: U87-MG GRP78 promoter luciferase reporter, 16 h; activation: active compounds read high
Summary of the method: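 ERSR induction read as luciferase luminescence (Bright-Glo, 10 min at room temperature) in stably transfected human U87-MG glioma cells exposed to compounds for 16 h, using GRP78 as sensor.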

activation, inactive:
CN(C)c1ccc(/C=C/c2sc3ccccc3[n+]2CCCCBr)cc1 -6.95%, COC(=O)c1ccccc1-c1cc(C)cc2c1OC(CNC(=O)C1CCOC1)C2 (centres undefined) -1.81%, N#Cc1cccc(-c2ccc3ncnc(NCc4cccs4)c3c2)c1 -10.9%, Cc1ccc2c(C)nc(N3CCCC(C(=O)NC(C)(C)CO)C3)nc2c1 (centres undefined) -2.4%, O=C(c1cccc(F)c1)N1CCC2(CCCN(Cc3ccncc3)C2)CC1 -4.07%, CN1CCCCCC1C(=O)NCCN1Cc2ccccc2OC(c2ccsc2)C1 (centres undefined) -4.87%, Cc1ncc2c(c1CNS(=O)(=O)N(C)C)CCN(C(=O)c1ccccc1F)C2 -3.66%, c1ccc2c(Nc3ccncc3)nc(-c3ccc4c(c3)OCO4)nc2c1 -6.62%, CN(Cc1cccc2ncccc12)C(=O)c1cnn(-c2nccc(-c3ccccc3F)n2)c1C1CC1 -10.9%, O=C(c1cccc(Cn2cccn2)c1)N1CCOc2c(cc(-c3csc4ccccc34)cc2OC2CCOC2)C1 (centres undefined) -1.78%, NNc1nnc(Cc2ccncc2)c2ccccc12 -5.05%, CCOc1ccc2nc(N3CCCN(CCCn4cccn4)CC3)nc(C)c2c1 0.4%, N#Cc1ccccc1-c1ccc2ncnc(NCc3cccnc3)c2c1 -2.79%, CN1CCN(/[N+]([O-])=N/Oc2ccc([N+](=O)[O-])cc2[N+](=O)[O-])CC1 20.9%, CO[C@H]1COC(=O)[C@@H](C)NC(=O)C/C=C\[C@@H](C)[C@H](OC)COC(=O)C/C=C\[C@@H]1C -4.07%, Cc1cnc(C(=O)N2CCOc3ccc(CN4CCCC(C(=O)c5cccnc5)C4)cc3C2)[nH]1 (centres undefined) -3.36%, COC(=O)[C@@H]1CC[C@H](C)[C@@H](c2ccc(C)cc2)N1C(=O)c1ccc(/C=N\OC[C@@H](O)COCc2ccco2)cc1 3.64%, COCC(=O)Nc1cc(C(=O)N2CCCC(c3ccccc3)CC2)c2c(c1)nc(-c1ccncc1)n2C (centres undefined) 1.99%, COc1ccc(C)cc1N1C(=O)[C@@H]2C[C@H]1CN2Cc1cccc(OC)c1O -3.49%, O=C1C[C@H]2C=CCc3cccc(c32)CN1Cc1ccccc1 -0.186%, COc1ccc(CCNc2ncnc3sc(C(=O)N4CCCC4)c(C)c23)cc1OC -0.648%, CC(=O)OCC1OC(C#Cc2ccccc2Cl)C=CC1OC(C)=O (centres undefined) -1.79%, CO[C@H]1COC(=O)[C@H](Cc2ccccc2)NC(=O)C/C=C\[C@@H](C)[C@H](OC)COC(=O)C/C=C\[C@@H]1C -4.82%, COc1cc(-c2cccnc2)cc2c1OCCN(C(=O)Cc1csc(C)n1)C2 -6.23%

Reference: PubChem BioAssay AID602332 (National Center for Advancing Translational Sciences (NCATS), 2012)
